Hits are enriched below; roughly 3% of the tested compounds scored in any of these assays.
Wnt act = activators of Wnt/beta-catenin signaling; Wnt/beta-catenin reporter cell assay, activator, plate reader; activation, % at 9.35 µM; hit rate 1.2% among 300,000; AID 743398; in the data active means activation above about 30%, passing the limit was not always enough; inconclusive means no clear call, values can overlap the other calls;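 further: 0% = neutral control wells and 100% = positive control wells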
esBAF inh = SWI/SNF esBAF complex inhibition | mouse ES cells, Bmi1-luciferase knock-in reporter, 24 h; 100% = twice the neutral-well signal | reporter increase, % at 12.5 µM | hit rate 2% among 350,000 | AID 602393; in the data active means activation above about 40%; inconclusive means no clear call, values can overlap the other calls;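 further: 0% = median of the plate's neutral control wells and 100% = double that signal; a rise in the Bmi1 reporter signal indicates esBAF inhibition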
PfHsp90 set2 = reduces growth (ATP signal) of yeast expressing P. falciparum Hsp90; S. cerevisiae expressing PfHsp90, BacTiter-Glo ATP, 48 h; yeast lacking PDR1 and PDR3 efflux regulators; hit rate 0.32% among 310,000; inhibition, % at 9.4 µM; AID 504621;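 active means every replicate shows inhibition above about 80%, whatever the replicate mean, limit read from the data; inconclusive means mean inhibition reaches the set limit but some replicate falls short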;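 further: 0% = DMSO neutral controls and 100% = 20 µM radicicol positive controls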
Glyco luc inh = blocks N-linked glycosylation in D54 reporter cells; D54 ERlucT glycosylation luciferase reporter, 24 h; percent of 100 nM tunicamycin response; reporter increase, % at 12.5 µM; hit rate 0.23% among 360,000; AID 588692;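 active means mean luciferase reporter signal, scaled so untreated is 0 and the glycosylation-blocking control 100, at or above a set limit in every replicate; inconclusive means mean reaches the limit but not every replicate does; inactive means mean below the limit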;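 further: luciferase carries N-glycosylation sites so blocking glycosylation raises the light; 0% = median of neutral control wells and 100% = median of 100 nM tunicamycin wells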
Vif imaging = blocks HIV Vif function; HEK293T cells, Vif self-association by quenched fluorescence, imaging, 24 h; inhibition, % at 7.49 µM; hit rate 0.35% among 340,000; in the data active means inhibition above about 50%, passing the limit was not always enough; inconclusive means no clear call, values can overlap the other calls; inactive means below about 31%
MITF TRPM1 HTS = increases MITF-driven TRPM1 promoter luciferase signal; SK-MEL-5 TRPM1-promoter luciferase, 24 h; % of positive control, neutral wells = 0; activation, % at 12.5 µM; hit rate 0.75% among 300,000;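 active means mean activation of at least 80% with every replicate also reaching 80%; inconclusive means mean reaches 80% but some replicate falls short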;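 further: 0% = neutral control wells and 100% = parthenolide positive control wells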
Starred values were filed as active, the others as inactive; ? = inconclusive; · = not tested or not shown.

SMILES	Wnt act	esBAF inh	PfHsp90 set2	Glyco luc inh	Vif imaging	MITF TRPM1 HTS
Cc1cccc(NC(=O)Nc2ccc(F)cc2)n1	12	?	-26	1	·	45
COC(=O)c1ccc(CSc2nnc(NC(=O)C3CC(=O)N(Cc4ccc(C)cc4)C3)s2)cc1 (stereo not drawn)	-3	-4	-16	1	0	-19
COc1ccc(C(=O)Nc2cc(C)on2)cc1	47*	-7	5	-7	13	34
CC(=O)N1CCN(c2ccc(NC(=O)c3ccc([N+](=O)[O-])o3)cc2Cl)CC1	-6	-7	-1	-18	57*	·
COc1cccc(C(=O)COC(=O)CCCC(=O)NC2CCCCC2)c1	-1	6	-12	0	-11	0
C=C1CCCC2OC(CC3=CC4/C(C)=C/CC(C)CC(/C=C(\C)C(O)C5CC(O)C(O)C(CCC(O)/C=C/C(C)=C/CCC6=NCCC(C3)C64C)O5)OC(=O)CC3OC(C(O)C1)C(O)C3O)CC(O)C2O (stereo not drawn)	-2	-13	·	-13	118*	·
COC(=O)c1sccc1-c1ccc(C(=O)Nc2cccc(Cl)c2)o1	·	51*	17	-1	-2	·
O=c1[nH]c2ccccc2nc1-c1ccccc1	24	·	-40	2	2	12
c1ccc(-c2nnc(-c3ccncc3)nc2-c2ccccc2)cc1	0	·	3	1	3	-10
Cn1cccc1-c1cc(C(=O)N/N=C/c2ccccc2Cl)[nH]n1	10	55*	15	0	-8	86*
CCc1nc2ccccc2n1Cc1ccc(OC)c(OC)c1	-4	0	38	1	-1	-15
Nc1ccc(C#Cc2ccc3sc4ccccc4c(=O)c3c2)cc1	18	43*	21	1	-1	66
C=CCNc1nc2ccccc2nc1NS(=O)(=O)c1cccc(C)c1	1	0	-24	1	-7	4
O=C(CNC(=O)c1cc2ccccc2o1)NCc1cccs1	·	15	-18	0	17	9
CC(=O)NC(Cc1cc(C)ccc1C)C(=O)N1CCN(C(=O)c2ccc([N+](=O)[O-])cc2)CC1 (stereo not drawn)	1	3	7	-1	-3	-3
O=C(Nc1ncccc1Cl)c1cc2ccccc2o1	46*	?	-3	-8	14	51
CCCc1cc(N2CCOCC2)n2nc(C)c(-c3ccccc3)c2n1	-2	-2	14	-2	-1	-15
Fc1ccccc1N=C1NN=C(c2ccccc2)CS1	-1	53*	·	-8	-12	50
COC(=O)c1ccc(/C=C/c2ccc3cccc(OC(C)=O)c3n2)cc1	·	·	-34	3	5	52
COc1ccc(-n2cc(CNCCc3cscn3)c(-c3ccccc3Cl)n2)cc1	-3	·	·	·	·	·
CCC1Sc2ccccc2N(CC(=O)NCc2ccc3c(c2)OCO3)C1=O (stereo not drawn)	·	12	-7	-1	5	7
COc1ccc2cc(-c3csc(-c4cccnc4)n3)ccc2c1	·	59*	-10	0	15	?
O=C(Nc1cc(Cl)cc(Cl)c1)C(NCC1CCCO1)c1ccccc1 (stereo not drawn)	-2	-7	24	-2	11	5
COc1cccc(NC(=O)CN(C)C(=O)c2ccc3c(c2)CC(c2ccccc2)OC3=O)c1 (stereo not drawn)	48*	13	·	3	10	-8
CC(C)NC(=O)NCC[C@H]1CC[C@H](NC(=O)CCN2CCCCC2)[C@@H](CO)O1	·	-11	·	·	·	·
SMILES	Wnt act	esBAF inh	PfHsp90 set2	Glyco luc inh	Vif imaging	MITF TRPM1 HTS
c1csc(CSc2nc3ccccc3s2)c1	·	·	5	-7	1	98*
CCOc1ccc(C(=O)Nc2ncn[nH]2)cc1	-1	3	-6	3	-5	·
O=C(CCNC(=O)c1ccccc1Cl)N/N=C\c1ccc(O)cc1	1	·	5	-1	4	-4
O=C(N=C1N=C2C=CC=CN2Cc2ccccc21)c1ccc(S(=O)(=O)N2CCCC2)cc1	44*	50*	9	0	-3	103*
Oc1cccc(-c2nc3ccc4ccccc4c3c3c2CCC3)c1	·	·	?	-1	-16	93*
Cc1ccc(-c2cnn(-c3ccccc3)c2N)cc1	43*	0	23	-10	0	36
CCOCCCNC(=O)C1CCN(c2cc(C)nc3c(-c4ccc(OC)c(OC)c4)c(C)nn23)CC1	-5	-5	-2	1	-9	-27
C/C(=C\C(=O)c1ccc(C)cc1)Nc1cccc(O)c1	·	72*	-24	4	-13	66
N#Cc1ccccc1NC(=O)c1ccc2c(Cl)c3c(nc2c1)CCCC3	·	80*	-156	-3	6	61

High-throughput results (PubChem BioAssay)
